# Hits are enriched below; roughly 3.5% of the tested compounds scored in any of these assays.
# GPR151 activ = activates the human receptor GPR151. Q8TDV0. PathHunter beta-arrestin GPR151 cells, luminescence. activation, % at 11.2 µM. hit rate 1% among 650,000. AID 1508602; in the data active = activation above about 4.9%;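 note: 0% = median of compound wells and 100% = cells with positive control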
# Target sequence (Q8TDV0 whole entry, looked up): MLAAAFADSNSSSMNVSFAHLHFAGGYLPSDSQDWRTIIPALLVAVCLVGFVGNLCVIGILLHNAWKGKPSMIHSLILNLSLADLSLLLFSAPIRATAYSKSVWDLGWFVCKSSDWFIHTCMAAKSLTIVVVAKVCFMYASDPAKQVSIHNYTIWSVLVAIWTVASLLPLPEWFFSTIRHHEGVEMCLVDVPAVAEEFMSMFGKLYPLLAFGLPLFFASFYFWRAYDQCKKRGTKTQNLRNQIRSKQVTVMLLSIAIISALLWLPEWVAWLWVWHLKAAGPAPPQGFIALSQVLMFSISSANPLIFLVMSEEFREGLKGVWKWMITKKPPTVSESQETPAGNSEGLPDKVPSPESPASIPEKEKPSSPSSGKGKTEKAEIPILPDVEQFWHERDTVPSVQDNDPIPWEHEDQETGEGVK
# MITF inh = inhibitors of human MITF; inhibition, % at 2.6 µM; AID 1259374; AlphaScreen MITF homodimerization, bead proximity signal; O75030; hit rate 0.91% among 650,000; in the data active = inhibition above about 50%;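 note: 0% = vehicle wells with protein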
# TEAD-YAP inh = TEAD-YAP interaction inhibition; hit rate 1.4% among 640,000; AID 1259422; HEK-TIYL cells, TEAD-Gal4/YAP UAS-luciferase luminescence; inhibition, % at 9.12 µM; in the data active = inhibition above about 32%;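 note: 0% = median of test compound wells and 100% = reference inhibitor wells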
# FBW7 act = activators of human E3 ligase FBW7; Q969H0; AlphaScreen FBW7–phospho-cyclin E peptide binding, activator screen; normalized activity (activation), % at 26.1 µM; hit rate 0.13% among 650,000; in the data active = normalized activity above about 1.9%;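 note: purified mutant Fbw7 with reduced substrate affinity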
# * hit, by the source's call.
SMILES,GPR151 activ,MITF inh,TEAD-YAP inh,FBW7 act
COc1cc(C(=O)Oc2ccccc2N)cc(OC)c1OC,4.0,5.0,3.3,0.0
COc1ccc(-n2c(=S)[nH]c3cc(C(=O)Nc4cccnc4)ccc3c2=O)cc1,0.0,10.6,-3.5,0.0
Nc1nc(NCCOc2ccccc2)cc(-c2csc3ccccc23)n1,0.7,-0.2,41.9*,0.1
COc1cc(-c2nc3sc(C)c(C)c3c(=O)o2)cc(OC)c1OC,0.0,-2.6,-3.8,2.3*
CC(=O)NC(c1ccccc1Cl)c1ccc2cccnc2c1O (centres undefined),0.9,37.4,89.8*,-1.7
CC(C)n1cnc2c(NC3CCN(Cc4ccccc4)CC3)nc(-c3ccc(N4CCN(C)CC4)cc3)nc21,0.1,1.0,27.6,-0.2
CN(C)c1ccc(NC(=O)CSc2nnc3c4ccccc4n(C)c3n2)cc1,2.1,-3.0,3.0,-0.2
Nc1nc(NCCO)cc(NCCN2CCOCC2)n1,-1.3,-12.5,-4.2,-0.2
O=C(N/N=C\c1c(O)ccc2ccccc12)c1ccccc1O,1.3,31.8,80.8*,-0.1
COc1ccc(C2C(C#N)=C(N)N(c3ccc(C)cc3)C3=C2C(=O)CC(C)(C)C3)cc1OC (centres undefined),-1.1,-0.4,54.5*,0.1
CCc1ccc(/C(C)=N/N=C(N)N)cc1,-0.2,-6.5,34.6*,-0.1
CC(=O)Nc1cccc2c1C(=O)c1cccc(NC(C)=O)c1C2=O,-1.1,-9.1,3.5,0.3
COC(CNS(=O)(=O)c1ccc(Oc2ccc(S(=O)(=O)NCC(OC)OC)cc2)cc1)OC,2.3,-8.6,48.6*,0.0
c1ccc(C2=NNC(=NC3CC3)SC2)cc1,-10.3,-6.8,80.0*,-0.2
O=C(Nc1ccc2oc(-c3ccc(-c4ccccc4)cc3)nc2c1)c1ccco1,-0.9,2.7,-3.0,2.5*
CC(=O)N(/N=C1\Sc2ccccc2C1=O)c1ccccc1[N+](=O)[O-],-1.4,25.2,59.0*,-0.4
COc1ccc(OCC(=O)Nc2ccc(-c3nc4ccc(C)cc4s3)cc2)cc1,1.7,15.9,38.9*,0.7
Cc1ccn(S(=O)(=O)c2ccc(C)c(N3CCCC3=O)c2C)n1,0.6,10.9,7.9,2.0*
O=C(c1ccc(CS(=O)c2ccccc2)o1)N1CCN(c2ccccc2)CC1 (centres undefined),0.7,10.0,42.0*,0.1
COc1cccc(C(=O)N2CCN3C(=O)[C@@H](CO)NC(=O)[C@H]3C2)c1,-1.4,4.5,-4.3,0.4
Cc1cc(OCC(=O)N(C)C)cc(C)c1Br,-0.6,-6.9,-17.4,-0.1
CN(C)c1ccc(C(=O)N2CCOCC2)cc1,-0.5,7.0,4.7,1.4
CC(C)CC(=O)N1c2ccccc2NC2=C(C(=O)CC(C)(C)C2)C1c1cccc([N+](=O)[O-])c1 (centres undefined),1.9,1.0,17.3,0.0
Nc1ncc([N+](=O)[O-])c(Oc2ccccc2F)n1,-0.2,5.3,-1.5,-0.3
CC(=O)c1cccc(-c2nc(NCCN3CCOCC3)c3ncn(-c4ccsc4)c3n2)c1,2.5,10.1,58.5*,0.0
SMILES,GPR151 activ,MITF inh,TEAD-YAP inh,FBW7 act
Clc1ccc2nc(C3CCN(Cc4nnnn4Cc4cccs4)CC3)[nH]c2c1,-0.9,12.1,35.5*,-0.1
CCOc1ccc(NC(=O)c2ccc(F)c(S(=O)(=O)N3CCCC3)c2)cc1,0.2,27.9,36.9*,0.1
C=CCn1c(SCC(=O)Nc2cccc(Cl)c2)nc2sc3c(c2c1=O)CCCC3,-0.3,-8.0,4.0,0.0
Cc1ccc(-c2nc(NCc3ccccc3)c3ccccc3n2)cc1,-1.6,-5.1,-11.7,0.1
O=C1NC(=S)N/C1=C/c1ccc2c(c1)OCO2,1.3,15.0,36.0*,0.0
Cn1c(=NC(=O)c2cccs2)sc2cc3c(cc21)OCCO3,-0.2,-14.2,25.9,0.5
C/C(=N/NC(=O)c1cc(O)c(O)c(O)c1)c1ccc(F)cc1,-0.5,58.6*,4.3,-0.3
O=C1Nc2ccccc2/C1=C\c1nc2ccccc2c(=O)n1-c1cccc([N+](=O)[O-])c1,2.6,19.9,40.8*,0.0
O=C(NCc1ccccc1)c1ccc(CN2CCC(Cc3ccccc3)CC2)cc1,-1.0,3.6,3.4,0.0
CC1CCN(C(=O)CCl)c2ccccc2S1 (centres undefined),-0.4,14.6,66.7*,0.1
O=c1[nH]c2nonc2nc1Nc1ccccc1F,-1.7,5.6,72.7*,-0.2
CCCOc1ccc2nc(NC(=O)OC)[nH]c2c1,-1.2,-4.9,34.4*,0.0
CCOC(=O)c1c(NC(=O)CSc2nnc3[nH]c(=O)ccn23)sc2c1CCCC2,-1.1,-3.0,5.8,0.3
Cc1ccc(C(=O)COC(=O)c2cc(-c3ccc(C)c(C)c3)nc3ccc(C)cc23)cc1,0.1,1.4,7.4,-0.1
COc1cc(C(=O)OCn2c(SC)nnc(C)c2=O)c([N+](=O)[O-])cc1OC,-1.2,-1.3,-3.1,0.0
CC(C)NCCCOc1ccc2ccccc2c1Br,-0.9,-4.5,40.0*,-0.1
Cc1[nH]c2ccc(CNC(=O)Cn3c(C)nc4ccccc43)cc2c1C,0.4,13.4,50.1*,-0.1
COc1cccc(C2=CC(c3ccc(OC(F)F)cc3)n3ncnc3N2)c1 (centres undefined),-0.7,3.3,-51.8,0.6
COc1ccc(C(=O)Nn2c(SCC(=O)N3CCCC3)nc3ccccc3c2=O)cc1,0.3,2.8,78.0*,-0.1
O=c1cc(-c2cc(O)c(O)c([C@@H]3O[C@H](CO)[C@@H](O)[C@H](O)[C@H]3O)c2)oc2cc(O[C@@H]3O[C@H](CO)[C@@H](O)[C@H](O)[C@H]3O)cc(O)c12,0.2,-16.5,16.4,-0.3
CC(=O)Nc1ccc2oc(-c3cccc(C)c3)nc2c1,-8.1,-11.5,62.4*,-0.1
Cc1sc(NC(=O)c2cc(-c3ccc(C(C)(C)C)cc3)nc3ccccc23)c(C(N)=O)c1C,0.1,20.2,45.8*,1.7
CC[n+]1c(/C=C2\Sc3cc(NC(C)=O)ccc3N2C)ccc2ccccc21,0.0,13.4,10.2,-0.1
CCN1/C(=C/c2ccc3cc(C)ccc3[n+]2CC)Sc2c(C)cc(C)cc21,0.2,5.5,72.5*,-0.1
Cc1cc(C)nc(SCC(=O)NC(C)(C)C)n1,-0.3,16.4,-1.2,0.0
CN1/C(=C/C(=C/c2sc3ccccc3[n+]2C)C2CCC2)Sc2ccccc21,-0.2,26.7,71.7*,0.0
CCCNS(=O)(=O)c1ccc(F)c(C(=O)Nc2cc(C)ccc2OC)c1,0.1,-3.2,-2.1,-0.1
O=C(CCC1CCCC1)Nc1ccc2c(c1)C(=O)NCCO2,-0.7,5.7,-62.5,0.1
COc1ccc(-n2nc(C(=O)NCC(=O)NCCN(C)CCc3ccccn3)c3ccccc3c2=O)cc1Cl,0.5,-5.1,33.5*,0.0

# Screens: PubChem BioAssay, The Scripps Research Institute Molecular Screening Center
